# Experimental data: publication PMC7862700, “An all-to-all approach to the identification of sequence-specific readers for epigenetic DNA modifications on cytosine”
# What was measured:
# Experiment in all cases: DAPPL (digital affinity profiling via proximity ligation, sequencing); 10 mM Tris-HCl pH 7.5, 50 mM NaCl, 1 mM DTT, 4% glycerol, room temperature, 30 min; GST-TFs on glutathione beads, 16-mer random dsDNA library, 0.1% formaldehyde crosslink after washing; high values mean tight binding
# FLI1 = molecular target: T1, FLI1 (Homo sapiens, UniProt Q01543 1-452); conditions: protein: recombinant; tags: N-terminal GST; dsDNA, one strand shown
# T1 sequence: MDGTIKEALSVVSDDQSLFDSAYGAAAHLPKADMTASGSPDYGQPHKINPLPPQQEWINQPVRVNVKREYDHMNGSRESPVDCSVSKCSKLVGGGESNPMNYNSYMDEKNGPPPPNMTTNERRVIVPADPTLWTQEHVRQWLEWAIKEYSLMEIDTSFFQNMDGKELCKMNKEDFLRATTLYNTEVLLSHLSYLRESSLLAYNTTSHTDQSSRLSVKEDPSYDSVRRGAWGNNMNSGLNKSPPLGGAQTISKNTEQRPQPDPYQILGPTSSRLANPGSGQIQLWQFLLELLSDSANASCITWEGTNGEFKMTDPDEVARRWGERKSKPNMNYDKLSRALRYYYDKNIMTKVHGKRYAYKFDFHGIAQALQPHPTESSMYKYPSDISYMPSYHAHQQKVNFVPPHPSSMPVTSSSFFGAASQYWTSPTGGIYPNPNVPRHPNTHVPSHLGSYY
# Method in brief: (§1)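 In yeast, human transcription factors were expressed with a GST fusion, then pulled down on glutathione beads and given DNA barcodes. Pooled with a tag-only sample, they were exposed to 200 nmole of a 16-mer random double-stranded DNA library (Tris/NaCl/DTT/glycerol buffer, room temperature, 30 min), washed, crosslinked with 0.1% formaldehyde, proximity-ligated using BsaI/T4 ligase for 1 h at 37 °C, PCR-amplified and read on an Illumina NextSeq500. Each hexamer's frequency of reads for a factor, divided by the matching frequency for the tag-only sample, gives the binding signal.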
# ELK1 = molecular target: T2, ELK1 (Homo sapiens, UniProt P19419 1-428); conditions: protein: recombinant; tags: N-terminal GST; dsDNA, one strand shown
# T2 sequence: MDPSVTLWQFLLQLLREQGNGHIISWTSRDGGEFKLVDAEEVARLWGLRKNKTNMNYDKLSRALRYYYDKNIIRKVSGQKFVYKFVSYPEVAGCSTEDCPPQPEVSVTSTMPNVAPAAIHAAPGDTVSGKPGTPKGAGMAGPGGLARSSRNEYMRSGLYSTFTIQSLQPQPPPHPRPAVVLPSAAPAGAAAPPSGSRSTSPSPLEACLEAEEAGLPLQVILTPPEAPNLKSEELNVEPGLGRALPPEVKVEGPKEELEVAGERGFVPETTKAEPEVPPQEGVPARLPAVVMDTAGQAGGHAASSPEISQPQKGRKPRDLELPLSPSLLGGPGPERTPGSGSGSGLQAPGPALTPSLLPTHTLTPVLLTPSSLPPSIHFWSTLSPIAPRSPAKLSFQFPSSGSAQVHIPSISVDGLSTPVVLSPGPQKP
# Method in brief: as §1
# GABPA = molecular target: T3, GABPA (Homo sapiens, UniProt Q06546 1-454); conditions: protein: recombinant; tags: N-terminal GST; dsDNA, one strand shown
# T3 sequence: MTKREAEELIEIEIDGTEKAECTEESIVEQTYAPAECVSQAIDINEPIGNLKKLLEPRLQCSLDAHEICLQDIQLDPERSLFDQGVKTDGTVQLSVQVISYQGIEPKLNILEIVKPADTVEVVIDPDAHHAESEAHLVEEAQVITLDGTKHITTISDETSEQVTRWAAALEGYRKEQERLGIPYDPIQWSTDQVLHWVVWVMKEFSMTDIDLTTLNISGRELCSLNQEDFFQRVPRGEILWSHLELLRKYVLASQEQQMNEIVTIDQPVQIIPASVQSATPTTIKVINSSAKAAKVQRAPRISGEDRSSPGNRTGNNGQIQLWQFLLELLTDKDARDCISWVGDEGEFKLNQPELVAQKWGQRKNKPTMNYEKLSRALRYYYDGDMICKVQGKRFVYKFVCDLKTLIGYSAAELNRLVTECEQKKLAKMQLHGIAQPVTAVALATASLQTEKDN
# Method in brief: as §1
# ERG = molecular target: T4, ERG (Homo sapiens, UniProt P11308 1-479); conditions: protein: recombinant; tags: N-terminal GST; dsDNA, one strand shown
# T4 sequence: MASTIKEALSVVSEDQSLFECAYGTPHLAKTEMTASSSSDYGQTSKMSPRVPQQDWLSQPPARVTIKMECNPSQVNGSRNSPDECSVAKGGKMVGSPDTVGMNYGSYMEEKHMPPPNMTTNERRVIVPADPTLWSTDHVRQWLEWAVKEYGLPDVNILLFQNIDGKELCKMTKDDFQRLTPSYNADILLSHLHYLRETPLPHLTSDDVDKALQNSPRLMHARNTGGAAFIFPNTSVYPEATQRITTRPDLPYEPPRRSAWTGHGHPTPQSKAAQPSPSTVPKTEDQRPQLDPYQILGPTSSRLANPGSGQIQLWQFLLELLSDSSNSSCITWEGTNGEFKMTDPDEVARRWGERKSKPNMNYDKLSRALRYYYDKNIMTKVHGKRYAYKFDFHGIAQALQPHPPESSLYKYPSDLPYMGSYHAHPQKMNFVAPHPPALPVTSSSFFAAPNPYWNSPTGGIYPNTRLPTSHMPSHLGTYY
# Method in brief: as §1
# ELF1 = ELF1 (Homo sapiens, UniProt P32519 1-619); conditions: protein: recombinant; tags: N-terminal GST; dsDNA, one strand shown
# Method in brief: as §1
# EHF = molecular target: T5, EHF (Homo sapiens, UniProt Q9NZC4 1-300); conditions: protein: recombinant; tags: N-terminal GST; dsDNA, one strand shown
# T5 sequence: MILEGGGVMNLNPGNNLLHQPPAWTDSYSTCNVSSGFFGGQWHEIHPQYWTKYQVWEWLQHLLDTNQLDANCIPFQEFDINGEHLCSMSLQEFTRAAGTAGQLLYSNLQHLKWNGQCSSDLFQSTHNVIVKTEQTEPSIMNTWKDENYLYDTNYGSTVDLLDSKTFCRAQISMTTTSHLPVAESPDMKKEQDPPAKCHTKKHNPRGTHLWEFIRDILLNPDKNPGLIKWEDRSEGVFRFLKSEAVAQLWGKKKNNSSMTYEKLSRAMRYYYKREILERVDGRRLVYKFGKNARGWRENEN
# Method in brief: as §1
# SPI1 = SPI1 (Homo sapiens, UniProt P17947 1-270); conditions: protein: recombinant; tags: N-terminal GST; dsDNA, one strand shown
# Method in brief: as §1
# SPIB = SPIB (Homo sapiens, UniProt Q01892 1-262); conditions: protein: recombinant; tags: N-terminal GST; dsDNA, one strand shown
# Method in brief: as §1
# ELK3 = molecular target: T6, ELK3 (Homo sapiens, UniProt P41970 1-407); conditions: protein: recombinant; tags: N-terminal GST; dsDNA, one strand shown
# T6 sequence: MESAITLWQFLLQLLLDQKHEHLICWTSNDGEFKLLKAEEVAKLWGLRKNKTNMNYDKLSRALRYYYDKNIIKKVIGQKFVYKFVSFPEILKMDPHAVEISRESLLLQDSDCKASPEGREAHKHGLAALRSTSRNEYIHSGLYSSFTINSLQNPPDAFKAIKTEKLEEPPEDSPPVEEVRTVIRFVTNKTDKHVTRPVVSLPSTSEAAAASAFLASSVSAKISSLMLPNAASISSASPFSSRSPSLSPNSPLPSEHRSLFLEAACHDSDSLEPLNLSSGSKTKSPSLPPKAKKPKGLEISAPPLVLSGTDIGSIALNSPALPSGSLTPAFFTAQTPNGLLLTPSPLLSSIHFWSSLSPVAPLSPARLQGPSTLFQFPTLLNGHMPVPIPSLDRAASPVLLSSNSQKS
# Method in brief: as §1
# FEV = molecular target: T7, FEV (Homo sapiens, UniProt Q99581 1-238); conditions: protein: recombinant; tags: N-terminal GST; dsDNA, one strand shown
# T7 sequence: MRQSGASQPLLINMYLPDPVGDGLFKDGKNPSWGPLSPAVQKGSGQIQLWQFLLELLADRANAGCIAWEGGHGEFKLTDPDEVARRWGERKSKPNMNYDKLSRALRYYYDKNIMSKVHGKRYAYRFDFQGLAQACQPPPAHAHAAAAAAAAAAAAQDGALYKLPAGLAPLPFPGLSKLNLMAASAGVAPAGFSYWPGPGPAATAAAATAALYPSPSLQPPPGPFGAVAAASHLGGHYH
# Method in brief: as §1
# ETV5 = ETV5 (Homo sapiens, UniProt P41161 1-510); conditions: protein: recombinant; tags: N-terminal GST; dsDNA, one strand shown
# Method in brief: as §1
# HSF1 = HSF1 (Homo sapiens, UniProt Q00613 1-529); conditions: protein: recombinant; tags: N-terminal GST; chain copies: 3; dsDNA, one strand shown
# Method in brief: as §1
# SPIC = molecular target: T8, SPIC (Homo sapiens, UniProt Q8N5J4 1-248); conditions: protein: recombinant; tags: N-terminal GST; dsDNA, one strand shown
# T8 sequence: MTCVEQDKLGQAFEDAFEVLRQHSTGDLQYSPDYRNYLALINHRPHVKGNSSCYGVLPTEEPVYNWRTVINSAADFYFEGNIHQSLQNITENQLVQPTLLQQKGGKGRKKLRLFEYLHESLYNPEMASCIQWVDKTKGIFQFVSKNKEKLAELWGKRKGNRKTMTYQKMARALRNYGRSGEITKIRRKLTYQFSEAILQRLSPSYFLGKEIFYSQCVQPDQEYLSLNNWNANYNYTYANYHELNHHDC
# Method in brief: as §1
# ELF4 = ELF4 (Homo sapiens, UniProt Q99607 1-663); conditions: protein: recombinant; tags: N-terminal GST; dsDNA, one strand shown
# Method in brief: as §1
# ELK4 = molecular target: T9, ELK4 (Homo sapiens, UniProt P28324-2 1-405); conditions: protein: recombinant; tags: N-terminal GST; dsDNA, one strand shown
# T9 sequence: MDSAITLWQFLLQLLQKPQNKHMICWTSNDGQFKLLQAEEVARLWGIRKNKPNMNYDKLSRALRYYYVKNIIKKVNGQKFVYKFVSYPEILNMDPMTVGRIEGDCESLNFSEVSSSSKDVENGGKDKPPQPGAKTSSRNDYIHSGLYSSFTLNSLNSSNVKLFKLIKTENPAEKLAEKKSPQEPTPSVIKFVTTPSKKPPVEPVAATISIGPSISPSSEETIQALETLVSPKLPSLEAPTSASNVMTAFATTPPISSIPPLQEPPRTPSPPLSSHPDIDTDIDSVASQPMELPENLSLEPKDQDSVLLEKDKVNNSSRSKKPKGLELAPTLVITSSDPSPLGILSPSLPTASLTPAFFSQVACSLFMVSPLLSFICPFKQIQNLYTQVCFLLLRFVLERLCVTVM
# Method in brief: as §1
# ETV2 = molecular target: T10, ETV2 (Homo sapiens, UniProt O00321 1-342); conditions: protein: recombinant; tags: N-terminal GST; dsDNA, one strand shown
# T10 sequence: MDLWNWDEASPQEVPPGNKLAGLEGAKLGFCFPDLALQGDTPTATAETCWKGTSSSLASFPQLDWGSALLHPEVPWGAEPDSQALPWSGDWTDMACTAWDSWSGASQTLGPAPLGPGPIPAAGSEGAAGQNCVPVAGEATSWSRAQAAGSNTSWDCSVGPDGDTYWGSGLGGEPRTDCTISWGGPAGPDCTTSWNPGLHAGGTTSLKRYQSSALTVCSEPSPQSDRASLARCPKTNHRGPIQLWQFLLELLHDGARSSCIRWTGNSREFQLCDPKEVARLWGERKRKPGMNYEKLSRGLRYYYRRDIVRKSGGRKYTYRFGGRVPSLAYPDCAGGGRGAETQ
# Method in brief: as §1
# ELF3 = molecular target: T11, ELF3 (Homo sapiens, UniProt P78545 1-371); conditions: protein: recombinant; tags: N-terminal GST; dsDNA, one strand shown
# T11 sequence: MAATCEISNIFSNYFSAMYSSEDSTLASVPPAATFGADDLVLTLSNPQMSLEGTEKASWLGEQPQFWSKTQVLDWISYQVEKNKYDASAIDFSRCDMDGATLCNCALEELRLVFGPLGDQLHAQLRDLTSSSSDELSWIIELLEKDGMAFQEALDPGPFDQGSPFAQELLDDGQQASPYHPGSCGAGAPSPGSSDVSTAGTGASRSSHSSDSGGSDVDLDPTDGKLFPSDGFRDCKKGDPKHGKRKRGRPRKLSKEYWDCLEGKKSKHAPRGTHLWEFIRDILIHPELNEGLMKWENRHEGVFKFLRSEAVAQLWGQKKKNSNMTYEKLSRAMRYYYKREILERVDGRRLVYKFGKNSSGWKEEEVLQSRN
# Method in brief: as §1
# CRX = CRX (Homo sapiens, UniProt O43186 1-299); conditions: protein: recombinant; tags: N-terminal GST; dsDNA, one strand shown
# Method in brief: as §1
# ETV1 = ETV1 (Homo sapiens, UniProt P50549 1-477); conditions: protein: recombinant; tags: N-terminal GST; dsDNA, one strand shown
# Method in brief: as §1
# Sequence of HSF1 (Q00613 whole entry): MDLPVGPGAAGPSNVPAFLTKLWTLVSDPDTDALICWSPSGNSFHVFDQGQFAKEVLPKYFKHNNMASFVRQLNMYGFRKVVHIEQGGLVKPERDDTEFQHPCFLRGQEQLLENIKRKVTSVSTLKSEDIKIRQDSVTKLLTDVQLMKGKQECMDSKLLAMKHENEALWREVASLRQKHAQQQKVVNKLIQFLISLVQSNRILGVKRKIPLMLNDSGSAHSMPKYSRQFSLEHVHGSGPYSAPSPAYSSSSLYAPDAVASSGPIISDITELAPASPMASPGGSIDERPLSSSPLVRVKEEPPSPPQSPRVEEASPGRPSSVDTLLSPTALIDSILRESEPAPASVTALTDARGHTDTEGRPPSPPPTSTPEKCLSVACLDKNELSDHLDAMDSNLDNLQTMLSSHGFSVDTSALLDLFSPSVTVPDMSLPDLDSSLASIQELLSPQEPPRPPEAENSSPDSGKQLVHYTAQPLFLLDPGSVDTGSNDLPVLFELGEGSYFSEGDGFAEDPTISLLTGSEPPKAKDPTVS
# Sequence of ETV1 (P50549 whole entry): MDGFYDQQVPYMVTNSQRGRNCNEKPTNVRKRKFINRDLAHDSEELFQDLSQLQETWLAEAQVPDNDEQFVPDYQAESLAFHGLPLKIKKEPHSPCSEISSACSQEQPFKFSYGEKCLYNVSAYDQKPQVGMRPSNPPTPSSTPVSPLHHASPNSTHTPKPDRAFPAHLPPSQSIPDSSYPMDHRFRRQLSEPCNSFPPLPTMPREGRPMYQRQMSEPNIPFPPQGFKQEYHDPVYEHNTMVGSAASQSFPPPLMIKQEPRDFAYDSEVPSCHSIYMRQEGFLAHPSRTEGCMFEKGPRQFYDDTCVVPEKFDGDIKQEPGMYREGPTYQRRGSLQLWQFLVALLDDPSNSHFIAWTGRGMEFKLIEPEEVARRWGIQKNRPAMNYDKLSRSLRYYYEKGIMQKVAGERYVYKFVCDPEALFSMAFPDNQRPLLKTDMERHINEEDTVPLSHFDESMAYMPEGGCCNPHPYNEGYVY
# Sequence of SPIB (Q01892 whole entry): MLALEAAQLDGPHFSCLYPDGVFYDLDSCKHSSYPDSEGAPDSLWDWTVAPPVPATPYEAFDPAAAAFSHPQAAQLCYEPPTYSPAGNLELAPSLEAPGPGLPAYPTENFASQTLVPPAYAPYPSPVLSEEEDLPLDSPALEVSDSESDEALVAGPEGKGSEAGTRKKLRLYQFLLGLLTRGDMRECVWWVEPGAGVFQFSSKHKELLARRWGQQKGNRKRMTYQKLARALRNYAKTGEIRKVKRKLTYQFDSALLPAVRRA
# Sequence of ELF1 (P32519 whole entry): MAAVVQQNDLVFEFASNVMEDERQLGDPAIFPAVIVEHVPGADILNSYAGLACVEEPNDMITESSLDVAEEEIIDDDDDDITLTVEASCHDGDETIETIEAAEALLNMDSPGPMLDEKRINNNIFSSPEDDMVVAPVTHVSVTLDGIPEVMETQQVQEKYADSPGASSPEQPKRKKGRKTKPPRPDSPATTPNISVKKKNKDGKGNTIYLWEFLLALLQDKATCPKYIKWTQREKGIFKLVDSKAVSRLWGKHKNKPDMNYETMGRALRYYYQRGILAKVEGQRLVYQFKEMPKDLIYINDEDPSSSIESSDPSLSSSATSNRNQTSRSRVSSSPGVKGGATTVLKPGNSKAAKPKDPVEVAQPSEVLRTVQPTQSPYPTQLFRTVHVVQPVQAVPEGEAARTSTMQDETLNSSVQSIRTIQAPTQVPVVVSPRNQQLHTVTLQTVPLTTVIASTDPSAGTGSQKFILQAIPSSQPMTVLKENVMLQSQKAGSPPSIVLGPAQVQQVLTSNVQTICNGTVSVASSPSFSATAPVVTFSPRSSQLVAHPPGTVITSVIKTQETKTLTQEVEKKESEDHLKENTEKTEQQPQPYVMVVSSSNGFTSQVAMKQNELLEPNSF
# Sequence of CRX (O43186 whole entry): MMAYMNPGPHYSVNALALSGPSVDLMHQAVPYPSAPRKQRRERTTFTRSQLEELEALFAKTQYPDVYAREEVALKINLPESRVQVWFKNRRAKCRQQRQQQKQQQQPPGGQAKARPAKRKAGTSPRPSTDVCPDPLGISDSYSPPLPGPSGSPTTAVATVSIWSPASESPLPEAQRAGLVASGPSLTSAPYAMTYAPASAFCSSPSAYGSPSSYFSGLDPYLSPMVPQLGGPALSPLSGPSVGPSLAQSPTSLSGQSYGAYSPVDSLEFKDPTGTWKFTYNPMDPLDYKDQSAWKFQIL
# Sequence of ELF4 (Q99607 whole entry): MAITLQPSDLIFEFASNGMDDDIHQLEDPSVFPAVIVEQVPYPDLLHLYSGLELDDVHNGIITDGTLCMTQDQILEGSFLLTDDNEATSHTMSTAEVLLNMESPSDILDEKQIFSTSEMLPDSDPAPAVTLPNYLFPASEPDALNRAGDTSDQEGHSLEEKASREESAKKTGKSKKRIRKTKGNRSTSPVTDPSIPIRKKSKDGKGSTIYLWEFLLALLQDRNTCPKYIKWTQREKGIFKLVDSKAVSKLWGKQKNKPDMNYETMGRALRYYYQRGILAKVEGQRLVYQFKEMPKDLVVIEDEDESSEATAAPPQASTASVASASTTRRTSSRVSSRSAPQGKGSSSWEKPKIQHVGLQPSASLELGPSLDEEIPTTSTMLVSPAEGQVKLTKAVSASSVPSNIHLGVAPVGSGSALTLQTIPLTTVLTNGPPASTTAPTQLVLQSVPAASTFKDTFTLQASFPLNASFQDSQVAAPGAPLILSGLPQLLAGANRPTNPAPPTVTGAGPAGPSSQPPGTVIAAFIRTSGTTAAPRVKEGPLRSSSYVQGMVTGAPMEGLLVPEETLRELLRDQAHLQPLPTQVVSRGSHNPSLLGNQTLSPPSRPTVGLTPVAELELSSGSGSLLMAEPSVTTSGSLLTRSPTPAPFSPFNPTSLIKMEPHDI
# Sequence of ETV5 (P41161 whole entry): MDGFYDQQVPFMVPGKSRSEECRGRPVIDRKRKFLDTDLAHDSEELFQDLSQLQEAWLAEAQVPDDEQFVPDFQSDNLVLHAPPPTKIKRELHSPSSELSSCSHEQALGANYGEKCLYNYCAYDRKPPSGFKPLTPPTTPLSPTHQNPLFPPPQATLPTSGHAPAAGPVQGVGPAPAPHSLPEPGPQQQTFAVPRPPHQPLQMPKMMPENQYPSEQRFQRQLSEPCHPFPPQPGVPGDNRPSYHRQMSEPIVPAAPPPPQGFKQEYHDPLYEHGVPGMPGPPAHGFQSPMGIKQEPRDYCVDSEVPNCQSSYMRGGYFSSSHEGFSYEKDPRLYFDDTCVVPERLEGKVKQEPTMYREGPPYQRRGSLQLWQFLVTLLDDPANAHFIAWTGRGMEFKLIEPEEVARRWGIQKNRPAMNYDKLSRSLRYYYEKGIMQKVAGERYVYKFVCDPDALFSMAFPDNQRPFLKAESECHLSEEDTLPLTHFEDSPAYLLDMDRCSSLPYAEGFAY
sequence,measurement,setting,value
AACCTC,binding signal,FLI1,"1.22 fold enrichment (6-mer frequency, TF over GST control)"
same,binding signal,ELK1,"1.27 fold enrichment (6-mer frequency, TF over GST control)"
same,binding signal,GABPA,"1.28 fold enrichment (6-mer frequency, TF over GST control)"
same,binding signal,ERG,"1.23 fold enrichment (6-mer frequency, TF over GST control)"
same,binding signal,ELF1,"1.29 fold enrichment (6-mer frequency, TF over GST control)"
same,binding signal,EHF,"1.2 fold enrichment (6-mer frequency, TF over GST control)"
same,binding signal,SPI1,"1.2 fold enrichment (6-mer frequency, TF over GST control)"
same,binding signal,SPIB,"1.19 fold enrichment (6-mer frequency, TF over GST control)"
same,binding signal,ELK3,"1.23 fold enrichment (6-mer frequency, TF over GST control)"
same,binding signal,FEV,"1.18 fold enrichment (6-mer frequency, TF over GST control)"
same,binding signal,ETV5,"1.22 fold enrichment (6-mer frequency, TF over GST control)"
same,binding signal,HSF1,"1.17 fold enrichment (6-mer frequency, TF over GST control)"
same,binding signal,SPIC,"1.4 fold enrichment (6-mer frequency, TF over GST control)"
same,binding signal,ELF4,"1.2 fold enrichment (6-mer frequency, TF over GST control)"
same,binding signal,ELK4,"1.26 fold enrichment (6-mer frequency, TF over GST control)"
same,binding signal,ETV2,"1.32 fold enrichment (6-mer frequency, TF over GST control)"
same,binding signal,ELF3,"1.28 fold enrichment (6-mer frequency, TF over GST control)"
same,binding signal,CRX,"1.11 fold enrichment (6-mer frequency, TF over GST control)"
same,binding signal,ETV1,"1.24 fold enrichment (6-mer frequency, TF over GST control)"
